Results taken from PubChem BioAssay (EPA / NIEHS).
Activity calls are given as the source filed them. The calls were made as follows: active = hit-call score of the fitted dose curve at least 0.9, where 1 is the maximum; inactive = score below 0.9.

Columns and labels:
[1] = BSK_BT_Bcell_Proliferation: Viability Assessment in the BioMAP Diversity Plus: BT Assay for B cell Proliferation (AID 2284227); details: primary human B cells with PBMC
Outline: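 SRB-based protein staining (0.1% SRB after 10% TCA fixation, 560 nm) quantifies proliferation in human B cells co-cultured with PBMC, 72 h post-dosing, with signal gain scored relative to DMSO negative control.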

[2] = read-out: Interleukin 6 (IL6), IL6 (gene 3569); experiment: BSK_BT_xIL6: BioMAP Diversity Plus: BT Assay for Interleukin 6 (IL6) Biomarker Activity (AID 2284228); details: primary human B cells with PBMC
Outline: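 Readout: secreted IL-6 via Luminex xMAP multiplex, 24 h post-dosing. System: primary human B cells co-cultured with PBMC. Signal change scored relative to DMSO vehicle, positive fitting direction.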

[3] = read-out: Interleukin 17A (IL17A), IL17A (gene 3605); experiment: BSK_BT_xIL17A: BioMAP Diversity Plus: BT Assay for Interleukin 17A (IL17A) Biomarker Activity (AID 2284229); details: primary human B cells with PBMC
Outline: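 Luminex xMAP readout of secreted IL-17A; human B cell + PBMC co-culture; 24 h post-dose; positive-direction fit vs DMSO negative control.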

[4] = read-out: Tumor necrosis factor (Homo sapiens) (UniProt P01375); experiment: BSK_BT_xTNFa: BioMAP Diversity Plus: BT Assay for Tumor necrosis factor alpha (TNF-alpha) Biomarker Activity (AID 2284230); details: primary human B cells with PBMC
Outline: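 Compounds were added to a B cell plus PBMC co-culture, and after 24 h secreted TNF-alpha was quantified with Luminex xMAP technology, with responses fitted upward from the DMSO control.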

[5] = read-out: Vascular cell adhesion molecule 1 (VCAM1), VCAM1 (gene 7412); experiment: BSK_MyoF_VCAM1: BioMAP Diversity Plus: MyoF Assay for Vascular cell adhesion molecule 1 (VCAM1) Biomarker Activity (AID 2284231); details: primary human lung fibroblasts
Outline: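 MyoF system, lung fibroblasts; 24 h post-dose; VCAM-1 by ELISA; gain-of-signal fit vs DMSO baseline.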

[6] = read-out: Collagen I, COL1A1 (gene 1277); experiment: BSK_MyoF_CollagenI: BioMAP Diversity Plus: MyoF Assay for Collagen I Biomarker Activity (AID 2284238); details: primary human lung fibroblasts
Outline: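 ELISA readout of Collagen I after 24 h chemical treatment of primary human lung fibroblast cultures; gain of signal scored relative to DMSO vehicle baseline.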

[7] = read-out: Collagen III, COL3A1 (gene 1281); experiment: BSK_MyoF_CollagenIII: BioMAP Diversity Plus: MyoF Assay for Collagen III Biomarker Activity (AID 2284239); details: primary human lung fibroblasts
Outline: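 Lung fibroblast culture; 24 h compound exposure; collagen III by ELISA; gain-of-signal fit vs DMSO baseline.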

[8] = read-out: Interleukin 17F (IL17F), IL17F (gene 112744); experiment: BSK_BT_xIL17F: BioMAP Diversity Plus: BT Assay for Interleukin 17F (IL17F) Biomarker Activity (AID 2284243); details: primary human B cells with PBMC
Outline: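 Secreted IL-17F, read on LumineX xMAP beads, was taken as the endpoint. Cultures combined human B cells and peripheral blood mononuclear cells, sampled 24 hours after dosing, with DMSO serving as negative control.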

[9] = read-out: Actin alpha 1 (ACTA1), ACTA1 (gene 58); experiment: BSK_MyoF_ACTA1: BioMAP Diversity Plus: MyoF Assay for Actin alpha 1 (ACTA1) Biomarker Activity (AID 2284244); details: primary human lung fibroblasts
Outline: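 Cells were exposed to chemical for 24 h before a-SMA levels were quantified by ELISA in human lung fibroblasts. Increases were fitted against DMSO as negative control; parallel SRB staining (0.1% after 10% TCA fixation, 560 nm) assessed cytotoxicity.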

[10] = read-out: Interleukin 2 (IL2), IL2 (gene 3558); experiment: BSK_BT_xIL2: BioMAP Diversity Plus: BT Assay for Interleukin 2 (IL2) Biomarker Activity (AID 2284245); details: primary human B cells with PBMC
Outline: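 The BT system combines human B cells with peripheral blood mononuclear cells. Twenty-four hours after chemical dosing, secreted IL-2 was measured with xMAP bead technology, and responses were analyzed as increases over DMSO controls.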

[11] = BSK_BT_PBMCCytotoxicity: PBMC Cytotoxicity Assessment in the BioMAP Diversity Plus: BT Assay (AID 2284225); details: primary human B cells with PBMC;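 also: PBMC viability measured by Alamar Blue dye reduction fluorescence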
Outline: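 Viability by Alamar Blue reduction (6 h, ex/em 546/580 nm) after 90 h culture of SEB/TSST-1-activated PBMC (20 ng/mL each) given compound 1 h before activation. DMSO served as baseline for curve fitting.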

[12] = read-out: Secreted IgG (sIgG), gene 3500; experiment: BSK_BT_sIgG: BioMAP Diversity Plus: BT Assay for Secreted IgG (sIgG) Biomarker Activity (AID 2284226); details: primary human B cells with PBMC
Outline: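 Cells (B cells with peripheral blood mononuclear cells) are dosed, cultured 24 h, then supernatant IgG is measured by ELISA. DMSO serves as negative control; curves are fitted for signal increase.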

[13] = read-out: Basic fibroblast growth factor (bFGF), FGF2 (gene 2247); experiment: BSK_MyoF_bFGF: BioMAP Diversity Plus: MyoF Assay for Basic fibroblast growth factor (bFGF) Biomarker Activity (AID 2284246); details: primary human lung fibroblasts
Outline: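 Chemicals are added to human lung fibroblast cultures and incubated 24 h. bFGF is then measured by ELISA, while parallel cultures receive SRB staining for total protein as a cytotoxicity check. Data are fitted upward against DMSO.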

Measured: AC50

Tumor necrosis factor (Homo sapiens), sequence (P01375 whole entry, looked up): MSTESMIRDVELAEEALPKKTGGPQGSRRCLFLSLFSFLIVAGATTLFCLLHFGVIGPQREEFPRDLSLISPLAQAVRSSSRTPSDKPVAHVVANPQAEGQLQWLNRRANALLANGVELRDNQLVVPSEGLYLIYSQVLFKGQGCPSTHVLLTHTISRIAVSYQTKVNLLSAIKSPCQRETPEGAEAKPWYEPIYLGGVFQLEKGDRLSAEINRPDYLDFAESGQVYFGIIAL

CC(c1cc(C(C)(C)C)cc(C(C)(C)C)c1O)c1cc(C(C)(C)C)cc(C(C)(C)C)c1O
inactive: [5] | [6] | [7] | [9]
active: [1] 28.1 µM | [2] 32.3 µM | [3] 17.2 µM | [4] 26.5 µM | [8] 18.1 µM | [10] 20 µM

CC/C=C\C/C=C\C/C=C\CCCCCCCC(=O)OC
active: [11] 17.4 µM | [1] 21.6 µM | [2] 13.5 µM | [3] 12 µM | [4] 27.8 µM | [5] 11.1 µM | [6] 9.7 µM | [7] 10.6 µM | [8] 15.2 µM | [9] 6.98 µM | [10] 27.5 µM

CCNc1nc(NC(C)(C)C)nc(OC)n1
active: [12] 13.9 µM
not listed: [11] | [13]
inactive: all other assays above

O=C(Cl)c1c(Cl)c(Cl)c(C(=O)Cl)c(Cl)c1Cl
not listed: [12] | [13]
inactive: all other assays above

CC1(C)CC(O)CC(C)(C)N1[O]
not listed: [11]
inactive: all other assays above

c1ccc2c(c1)[nH]c1ccccc12
not listed: [11]
inactive: all other assays above

COc1ccc(C(=O)c2ccccc2)c(O)c1
not listed: [11] | [13]
inactive: all other assays above

CC(C)c1cccc(C(C)C)c1N
not listed: [12]
inactive: all other assays above

O=C(Oc1ccccc1)c1ccccc1C(=O)Oc1ccccc1
active: [1] 26.2 µM | [5] 20 µM | [9] 30.2 µM
not listed: [11] | [12] | [13]
inactive: all other assays above

CCOC(=O)C1=NN(c2ccc(Cl)cc2Cl)C(C)(C(=O)OCC)C1 (stereo unspecified)
not listed: [12] | [13]
inactive: all other assays above

CCOC(=O)C1=NOC(c2ccccc2)(c2ccccc2)C1
active: [2] 6.05 µM
not listed: [11] | [12] | [13]
inactive: all other assays above

Oc1ccc(/C=C/c2cc(O)cc(O)c2)cc1
inactive: [5] | [6] | [7] | [9] | [10]
active: [1] 24.5 µM | [2] 35.4 µM | [3] 20 µM | [4] 25.7 µM | [8] 23.9 µM
